Results as given in PubChem BioAssay (Tox21).
Records with an inconclusive call do not appear. Where a call stands in place of a potency, no number is given. Activity calls are given as the source filed them. Unless noted, calls come from the whole dose curve; as a rule, active = well fitted curve in the direction sought with a large enough effect in the repeat runs; inconclusive = weak or mixed curves; inactive = no such curve, though single readings can be large; an effect the other way counts as inactive or inconclusive.

Tests used:
[1] = biological target: Retinoic acid receptor RXR-alpha (Homo sapiens) (UniProt P19793); assay: qHTS assay to identify small molecule agonists of the RXR signaling pathway (AID 1159527; calls by dose curve; note: nearly all actives have a fitted effect of over 35% in size)
Summary of the method: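 Reporter activation is measured as beta-lactamase activity via FRET substrate cleavage (emission 460/530 nm) in HEK 293T cells expressing an RXR-alpha-driven bla construct, following 16 hr compound exposure at 37 C.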

[2] = qHTS assay to identify small molecule antagonists of the retinoid acid receptor (RAR) signaling pathway - cell viability counter screen (AID 1159551); note: nearly all actives have a fitted effect of over 35% in size
Summary of the method: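 ATP-based viability, C3RL4 cells, 6 h at 37 C with 1 uM final retinol co-added after compound; luminescence read 30 min post CellTiter-Glo, RT.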

[3] = qHTS assay to identify small molecule antagonists of the retinoic acid receptor (RAR) signaling pathway (AID 1159552; note: nearly all actives have a fitted effect of over 50% in size)
Summary of the method: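 Overnight-plated C3RL4 reporter cells get compound, then retinol to 1 uM final; plates sit 6 hr at 37 C, 5% CO2. A luciferase reagent is added and light output recorded after 30 min at room temperature.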

[4] = qHTS assay to identify small molecule agonists of the retinoic acid receptor (RAR) signaling pathway (AID 1159553); note: potency is the fitted concentration of half-maximal effect
Summary of the method: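 Quantitative high-throughput format: the Tox21 10K library was tested on C3RL4 RARE-luciferase cells for 6 hr at 37 C and 5% CO2, with luminescence measured after a 30 min room-temperature reagent step.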

[5] = qHTS assay to identify small molecule antagonists of the estrogen related receptor (ERR) signaling pathway from Tox21 library - cell viability counter screen (AID 1224834); note: nearly all actives have a fitted effect of over 30% in size
Summary of the method: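 Compounds in DMSO were pinned onto ERR cells that had been incubated for 6 h, and the plates were held at 37 C for 17.5 h. CellTiter-Fluor reagent was then added and fluorescence was measured after 30 min.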

[6] = biological target: Luciferin 4-monooxygenase (Photinus pyralis) (UniProt P08659); assay: qHTS assay to identify small molecule inhibitors of firefly luciferase (AID 1224835); note: nearly all actives have a fitted effect of over 25% in size; note: potency is the fitted concentration of half-maximal effect
Summary of the method: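 Quantitative HTS format; KM concentrations of both substrates. Purified P. pyralis FLuc activity quantified from luminescence images.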

[7] = qHTS assay to identify small molecule agonists of the constitutive androstane receptor (CAR) signaling pathway - cell viability counter screen (AID 1224836); note: series mostly up to about 92 µM; nearly all actives have a fitted effect of over 45% in size
Summary of the method: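 Fluorescence from CellTiter-Fluor indicates live cells after 23 h exposure. The human hepatoma line expresses hCAR and a CYP2B6-2.2kb reporter. Incubation medium contains 0.75 uM PK11195 (final).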

[8] = qHTS assay to identify small molecule antagonists of the estrogen related receptor signaling pathway with the pleiotropic PPARgamma coactivator (PGC) from Tox21 10K library - cell viability counter screen (AID 1224840; active = well fitted cell-killing curve with a large enough effect in the repeat runs, not every such curve was filed as active; note: nearly all actives have a fitted effect of over 40% in size)
Summary of the method: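 Cell viability is measured by CellTiter-Fluor fluorescence in PGC/ERR cells that receive compounds after a 6-hour attachment period and are then incubated 17.5 hours at 37 C.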

[9] = qHTS assay to identify small molecule agonists of the RXR signaling pathway - cell viability counter screen (AID 1159529); note: series mostly up to about 77 µM; nearly all actives have a fitted effect of over 50% in size
Summary of the method: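 Tox21 10K compounds were tested for cytotoxicity against GeneBLAzer RXR-alpha HEK 293T cells grown in 2% charcoal-stripped FBS. Exposure lasted 16 hr at 37 C, 5% CO2; viability read by CellTiter-Glo luminescence.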

[10] = qHTS assay to identify small molecule antagonists of the constitutive androstane receptor (CAR) signaling pathway - cell viability counter screen (AID 1224837); note: series mostly up to about 92 µM; nearly all actives have a fitted effect of over 45% in size
Summary of the method: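 Cells are seeded, rested 4 hr at 37 C/5% CO2, dosed with compound (15-point series) and 50 nM CITCO, incubated a further 23 hr, and then CellTiter-Fluor reagent is added before fluorescence is read. The line is HepG2 with stable hCAR and CYP2B6-2.2kb.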

[11] = biological target: Nuclear receptor subfamily 1 group I member 3 (Homo sapiens) (UniProt Q14994); assay: qHTS assay to identify small molecule antagonists of the constitutive androstane receptor (CAR) signaling pathway (AID 1224838);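 note: HepG2 cells stably expressing hCAR with CYP2B6 luciferase reporter stimulated by CITCO; nearly all actives have a fitted effect of over 40% in size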
Summary of the method: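 Luminescence from a CYP2B6-2.2kb promoter reporter in hCAR-expressing HepG2 cells reflects CAR signaling. Cells received compounds at 15 concentrations and 50 nM CITCO (final), then incubated 24 h at 37 C/5% CO2.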

[12] = biological target: Nuclear receptor subfamily 1 group I member 3 (Homo sapiens) (UniProt Q14994); assay: qHTS assay to identify small molecule agonists of the constitutive androstane receptor (CAR) signaling pathway (AID 1224839); note: nearly all actives have a fitted effect of over 15% in size; note: potency is the fitted concentration of half-maximal effect
Summary of the method: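 Stable hCAR/CYP2B6-2.2kb HepG2 line in DMEM with 10% FBS; compounds (15 concentrations) and 0.75 uM PK11195 final, 24 h at 37 C/5% CO2, then ONE-Glo luminescence after 30 min.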

[13] = qHTS assay to identify small molecule antagonists of the estrogen related receptor signaling pathway with the pleiotropic PPARgamma coactivator (PGC) from Tox21 10K library (AID 1224841; call rule not given here; note: series mostly up to about 92 µM; actives are mostly falling curves and most rising ones were filed inactive; nearly all actives have a fitted effect of over 50% in size)
Summary of the method: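 Cells stably carrying the PGC/ERR reporter, seeded at 2,000 per well, received pin-transferred compounds 6 h post-plating. Exposure lasted 18 h at 37 C. Signal: One-Glo luminescence.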

[14] = qHTS assay to identify small molecule agonists of the estrogen related receptor signaling pathway with the pleiotropic PPARgamma coactivator (PGC) from Tox21 10K library (AID 1224842); note: nearly all actives have a fitted effect of over 15% in size; note: potency is the fitted concentration of half-maximal effect
Summary of the method: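 PGC/ERR reporter cells (NTP line) were seeded 2,000 per well, rested 6 h at 37 C/5% CO2, then pin-dosed with compounds in DMSO for 18 h at 37 C; luciferase read by One-Glo luminescence after 30 min at room temperature.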

Chain of Nuclear receptor subfamily 1 group I member 3 (Homo sapiens) (Q14994 whole entry, looked up): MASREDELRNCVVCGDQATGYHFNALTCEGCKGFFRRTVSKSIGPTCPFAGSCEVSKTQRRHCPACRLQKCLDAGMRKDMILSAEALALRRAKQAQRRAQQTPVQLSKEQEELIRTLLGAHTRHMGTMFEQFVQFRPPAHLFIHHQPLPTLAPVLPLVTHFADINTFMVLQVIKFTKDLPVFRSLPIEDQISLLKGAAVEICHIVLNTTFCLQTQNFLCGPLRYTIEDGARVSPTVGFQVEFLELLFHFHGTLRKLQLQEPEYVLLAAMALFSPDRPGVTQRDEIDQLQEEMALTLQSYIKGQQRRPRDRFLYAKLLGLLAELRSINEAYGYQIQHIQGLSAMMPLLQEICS
Chain of Luciferin 4-monooxygenase (Photinus pyralis) (P08659 whole entry, looked up): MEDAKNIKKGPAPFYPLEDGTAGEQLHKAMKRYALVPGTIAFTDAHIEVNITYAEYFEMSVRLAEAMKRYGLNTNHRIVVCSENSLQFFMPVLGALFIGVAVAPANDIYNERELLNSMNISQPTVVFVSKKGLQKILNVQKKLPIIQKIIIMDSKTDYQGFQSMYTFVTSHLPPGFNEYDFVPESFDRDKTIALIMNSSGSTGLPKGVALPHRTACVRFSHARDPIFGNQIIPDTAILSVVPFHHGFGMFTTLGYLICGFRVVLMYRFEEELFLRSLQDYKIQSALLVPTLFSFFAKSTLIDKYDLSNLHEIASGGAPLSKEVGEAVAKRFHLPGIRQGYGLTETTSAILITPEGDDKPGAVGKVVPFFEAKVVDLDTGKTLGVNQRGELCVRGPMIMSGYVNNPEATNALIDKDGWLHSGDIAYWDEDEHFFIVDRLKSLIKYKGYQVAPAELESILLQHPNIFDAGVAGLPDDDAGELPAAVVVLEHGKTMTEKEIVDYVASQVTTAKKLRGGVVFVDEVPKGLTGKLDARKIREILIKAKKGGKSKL
Chain of Retinoic acid receptor RXR-alpha (Homo sapiens) (P19793 whole entry, looked up): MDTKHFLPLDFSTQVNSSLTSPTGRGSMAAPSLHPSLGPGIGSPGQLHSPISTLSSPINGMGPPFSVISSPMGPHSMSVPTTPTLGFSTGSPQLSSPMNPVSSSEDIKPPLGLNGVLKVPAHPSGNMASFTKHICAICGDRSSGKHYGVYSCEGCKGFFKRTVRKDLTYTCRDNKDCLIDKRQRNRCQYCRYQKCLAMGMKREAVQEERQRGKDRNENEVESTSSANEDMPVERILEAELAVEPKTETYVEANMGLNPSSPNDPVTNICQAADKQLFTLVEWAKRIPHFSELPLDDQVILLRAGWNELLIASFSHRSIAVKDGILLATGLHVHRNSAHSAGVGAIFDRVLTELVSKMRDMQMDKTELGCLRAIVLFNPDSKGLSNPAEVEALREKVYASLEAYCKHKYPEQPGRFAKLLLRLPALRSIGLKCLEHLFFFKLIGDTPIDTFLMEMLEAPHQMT

Row | Compound | Potency [1] | outcome [2] | Potency [3] | Potency [4] | Potency [5] | Potency [6] | outcome [7] | outcome [8] | Potency [9] | outcome [10] | Potency [11] | Potency [12] | Potency [13] | Potency [14]
1 | COc1ccc(NC(C)=O)cc1 | inactive | inactive | inactive | inactive | inactive | inactive | inactive | inactive | – | – | – | – | – | –
2 | CCCCC1CCCCC(=O)O1 (stereo not drawn) | – | inactive | inactive | inactive | inactive | inactive | inactive | inactive | inactive | inactive | inactive | inactive | inactive | inactive
3 | c1ccc(SCCSc2ccccc2)cc1 | – | inactive | inactive | 6.06 µM (active) | inactive | 7.9 µM (active) | inactive | inactive | inactive | inactive | inactive | 17.1 µM (active) | inactive | 5.4 µM (active)
4 | CC(C)(C)N(CCO)CCO | – | inactive | inactive | inactive | inactive | inactive | inactive | inactive | inactive | inactive | – | inactive | – | –
5 | O=S(=O)(O)c1ccccc1O | – | inactive | inactive | inactive | – | inactive | inactive | inactive | inactive | inactive | inactive | inactive | inactive | inactive
6 | Cc1nc(-c2ccc(OCC(C)C)c(C#N)c2)sc1C(=O)O | – | inactive | inactive | 0.0944 µM (active) | inactive | 0.309 µM (active) | inactive | inactive | inactive | inactive | inactive | – | inactive | 0.668 µM (active)
7 | CCC(C)OC(=O)N1CCCCC1CCO (stereo not drawn) | – | inactive | inactive | inactive | – | – | inactive | inactive | inactive | inactive | inactive | inactive | inactive | inactive
8 | CN(C)C(=O)Nc1ccccc1 | – | inactive | inactive | inactive | inactive | inactive | inactive | inactive | inactive | inactive | inactive | – | inactive | inactive
9 | COC(=O)[C@H]1[C@H]2C[C@@H]3c4[nH]c5cc(OC)ccc5c4CCN3C[C@H]2C[C@@H](OC(=O)COc2ccc(OC)cc2)[C@@H]1OC | – | inactive | inactive | inactive | inactive | – | inactive | inactive | inactive | inactive | – | inactive | inactive | inactive
10 | OC[C@H]1O[C@@H]2O[C@H]3[C@H](O)[C@@H](O)[C@@H](O[C@H]4[C@H](O)[C@@H](O)[C@@H](O[C@H]5[C@H](O)[C@@H](O)[C@@H](O[C@H]6[C@H](O)[C@@H](O)[C@@H](O[C@H]7[C@H](O)[C@@H](O)[C@@H](O[C@H]8[C@H](O)[C@@H](O)[C@@H](O[C@H]9[C@H](O)[C@@H](O)[C@@H](O[C@H]1[C@H](O)[C@H]2O)O[C@@H]9CO)O[C@@H]8CO)O[C@@H]7CO)O[C@@H]6CO)O[C@@H]5CO)O[C@@H]4CO)O[C@@H]3CO | – | inactive | inactive | inactive | inactive | – | inactive | inactive | inactive | inactive | inactive | – | inactive | inactive
